Assay outcomes: PubChem, National Center for Advancing Translational Sciences (NCATS)
The list is not random: actives were taken first. Their share in the collection is about 9.2%.
FLuc modulator: inhibits or activates purified firefly luciferase, miR-21 counter-screen | AID 588342 | Potency, µM (titrated, usually from 57.5 µM), inactives show top-dose activity change, negative = inhibition, most hits filed as inhibitors | 360,000 compounds, 6.9% hits | purified FLuc, Km substrates, luminescence inhibition | P08659;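 note: plate controls were vehicle for no effect and reference inhibitor for full effect; nearly all actives have a fitted effect of over 55% in size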
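Biochemical qHTS of compounds, final roughly 60 µM downward over six points, against 10 nM purified firefly luciferase using Km concentrations of substrates (10 uM D-luciferin, 10 uM ATP) in Tris acetate pH 7.5 buffer; luminescence output.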
SMN2 splice enh: increases expression of the SMN2 splice variant | HEK293 SMN2-luciferase splicing reporter, luminescence, 30-36 h | Potency, µM (doses to about 46.1 µM), without a hit: top-dose activity change, positive = activation, most hits filed as activators | 210,000 compounds, 2.8% hits | AID 1458; note: % of control where 0% means no effect; nearly all actives have a fitted effect of over 55% in size
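HEK293 cells carry an SMN2 […]–luciferase reporter in which exon 7 inclusion puts luciferase in frame. Cells were plated 10-12 h before compound addition, then incubated 30-36 h at 37C. ONE-Glo luminescence was read; sodium butyrate at 4.5 mM final served as control.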
Rab9 prom act: Rab9 promoter activation; Huh7 Rab9 promoter-luciferase reporter, luminescence, 24 h; Potency, µM (highest dose often 9.22 µM), without a hit: at the highest dose activation, negative = inhibition, hits mostly activators; 320,000 compounds, 2.8% hits; AID 485297; note: % of control where 0% means no effect; nearly all actives have a fitted effect of over 60% in size
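Huh7 cells stably carrying Rab9 promoter–luciferase reporter, plated 1500 cells/well, compound added after 2 h and incubated 24 h at 37 °C; luciferase luminescence then read after 10 min with detection reagent.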
NPC1 prom act: NPC1 promoter activation. Huh7 NPC1 promoter luciferase reporter, 24 h. Potency, µM (series often up to 9.22 µM), for inactives: top-dose activation, usual class: activators. 320,000 compounds, 2.4% hits. AID 485313; note: % of control where 0% means no effect; nearly all actives have a fitted effect of over 60% in size
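Cells: Huh7 expressing luciferase under the NPC1 promoter, 1500/well. Seeded 2 h, compound added, incubated 24 h at 37 °C. Luciferase reagent, 10 min ambient, then luminescence.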
ELG1 repair inh: blocks ELG1-dependent DNA repair in HEK293T cells. HEK293T ELG1-luciferase reporter, luminescence, 16 h; DNA damage induced by 5-fluorouridine. Potency, µM (titrated, usually from 46.1 µM), for inactives: at the top dose activity change, negative = inhibition, most hits filed as inhibitors. 330,000 compounds, 2.3% hits. AID 504467; note: % is set by controls: 0 for no effect and ±100 for the full control effect; nearly all actives have a fitted effect of over 55% in size
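In this reporter screen, reduction of luminescence relative to DMSO vehicle indicated activity. Compounds and 5-fluorouridine were added together to 2,000 cells per well, incubated for 16 hr at 37 °C, then developed with ONE-Glo.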
ELG1 genotox: genotoxicity induction in ELG1-luciferase HEK293T cells; HEK293T ELG1-luciferase reporter, luminescence, 16 h; Potency, µM (highest dose often 46 µM), inactives show top-dose activity change, positive = activation, actives largely listed as activators; 330,000 compounds, 1.3% hits; note: % of control where 0% means no effect; nearly all actives have a fitted effect of over 60% in size
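Screening used a luciferase reporter fused to human ELG1 in HEK293T cells. Luminescence was read on a CCD plate imager after 16 hr exposure and 30 min ONE-Glo incubation.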
ELG1 FLuc counter: luciferase inhibition in cell-free luciferin readout for ELG1 hits; shares compounds with ELG1 repair inh; cell-free firefly luciferase luminescence counter-screen, ViewLux; Potency, µM (series often up to 46.1 µM), inactives show at the highest dose activity change, negative = inhibition, most hits filed as inhibitors; 350 compounds, 3% hits; note: % is set by controls: 0 for no effect and ±100 for the full control effect
ELG1 Luc conf: confirmation of human ELG1-dependent DNA repair inhibitors | shares compounds with ELG1 repair inh | HEK293T ELG1-luciferase levels, luminescence; cells co-treated with 5-fluorouridine | Potency, µM (titrated, usually from 46.1 µM), inactives show at the top dose activity change, negative = inhibition, most hits filed as inhibitors | 670 compounds, 68% hits | AID 624248; note: % is set by controls: 0 for no effect and ±100 for the full control effect; nearly all actives have a fitted effect of over 55% in size
Target sequence (Q96QE3 whole entry, looked up): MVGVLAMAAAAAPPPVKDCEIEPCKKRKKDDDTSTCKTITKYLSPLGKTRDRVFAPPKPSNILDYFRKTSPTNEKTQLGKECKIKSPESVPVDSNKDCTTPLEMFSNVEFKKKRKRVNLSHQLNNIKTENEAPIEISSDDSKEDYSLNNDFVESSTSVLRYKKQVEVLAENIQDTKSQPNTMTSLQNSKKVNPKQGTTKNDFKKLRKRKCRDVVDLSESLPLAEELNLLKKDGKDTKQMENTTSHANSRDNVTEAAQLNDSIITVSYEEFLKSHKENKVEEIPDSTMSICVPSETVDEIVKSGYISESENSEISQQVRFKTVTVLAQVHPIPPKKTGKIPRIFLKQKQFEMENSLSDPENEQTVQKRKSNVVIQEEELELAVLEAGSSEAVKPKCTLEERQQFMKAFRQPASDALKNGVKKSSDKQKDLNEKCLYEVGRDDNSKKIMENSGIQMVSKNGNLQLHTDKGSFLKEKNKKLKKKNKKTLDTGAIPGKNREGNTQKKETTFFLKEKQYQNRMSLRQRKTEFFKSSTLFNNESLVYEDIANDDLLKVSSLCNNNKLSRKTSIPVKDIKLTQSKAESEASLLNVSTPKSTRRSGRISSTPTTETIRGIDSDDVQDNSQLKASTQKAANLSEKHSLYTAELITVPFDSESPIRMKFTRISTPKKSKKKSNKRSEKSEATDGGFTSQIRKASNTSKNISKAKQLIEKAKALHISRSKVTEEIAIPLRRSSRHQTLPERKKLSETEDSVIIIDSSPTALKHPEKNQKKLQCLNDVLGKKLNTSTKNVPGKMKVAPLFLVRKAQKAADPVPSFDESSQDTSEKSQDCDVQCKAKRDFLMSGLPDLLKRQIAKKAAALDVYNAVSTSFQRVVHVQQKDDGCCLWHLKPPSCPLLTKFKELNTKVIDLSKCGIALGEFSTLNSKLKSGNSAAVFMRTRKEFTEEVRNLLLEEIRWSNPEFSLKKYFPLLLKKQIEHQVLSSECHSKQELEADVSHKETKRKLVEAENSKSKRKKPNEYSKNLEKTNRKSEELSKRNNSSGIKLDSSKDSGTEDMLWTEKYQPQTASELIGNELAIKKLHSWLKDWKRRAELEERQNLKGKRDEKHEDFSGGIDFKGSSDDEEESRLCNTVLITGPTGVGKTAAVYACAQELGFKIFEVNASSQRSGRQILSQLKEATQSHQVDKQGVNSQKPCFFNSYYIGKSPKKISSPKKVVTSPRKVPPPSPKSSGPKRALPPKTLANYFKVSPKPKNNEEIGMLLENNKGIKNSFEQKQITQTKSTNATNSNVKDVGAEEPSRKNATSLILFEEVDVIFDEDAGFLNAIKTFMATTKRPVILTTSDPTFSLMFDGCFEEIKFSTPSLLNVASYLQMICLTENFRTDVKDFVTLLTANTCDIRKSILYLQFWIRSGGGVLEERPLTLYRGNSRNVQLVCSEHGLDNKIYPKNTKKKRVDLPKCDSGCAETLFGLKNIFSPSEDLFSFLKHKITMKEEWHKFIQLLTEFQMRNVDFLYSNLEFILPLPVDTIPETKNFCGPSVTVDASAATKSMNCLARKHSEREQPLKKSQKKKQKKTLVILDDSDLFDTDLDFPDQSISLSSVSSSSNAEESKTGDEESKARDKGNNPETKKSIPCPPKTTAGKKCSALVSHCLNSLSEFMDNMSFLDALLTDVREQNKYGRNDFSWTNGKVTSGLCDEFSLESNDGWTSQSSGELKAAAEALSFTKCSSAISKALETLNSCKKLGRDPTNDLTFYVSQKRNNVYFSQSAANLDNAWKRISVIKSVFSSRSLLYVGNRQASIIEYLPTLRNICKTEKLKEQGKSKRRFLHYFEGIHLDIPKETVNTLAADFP
ELG1-Luc MMS: MMS-stimulated human ELG1 repair inhibition, confirmed. Potency, µM (series often up to 46.1 µM), inactives show at the highest dose activity change, negative = inhibition, hits mostly inhibitors. 670 compounds, 53% hits. HEK293T luciferase-tagged ELG1 level, MMS stimulated. AID 624249. shares compounds with ELG1 repair inh; note: % is set by controls: 0 for no effect and ±100 for the full control effect; nearly all actives have a fitted effect of over 60% in size
ELG1 5-FU: confirmation of ELG1 repair inhibitors: viability with 5FU; 670 tested, under 10 active; cell viability with 5-FU, ELG1-dependent repair; shares compounds with ELG1 repair inh; Potency, µM (series often up to 46.1 µM), for inactives: at the highest dose activity change, negative = viability loss, usual class: cytotoxic;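 note: ELG1-luc HEK293T cells cotreated with 5-fluorouridine at 10 µM final; viability measured 16 h after compound addition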
ELG1 MMS cell: confirmation of ELG1 repair inhibitors: viability with MMS | AID 624251 | Potency, µM (highest dose often 46.1 µM), without a hit: top-dose activity change, negative = viability loss, hits mostly cytotoxic | shares compounds with ELG1 repair inh | Cell viability with MMS, ELG1-dependent DNA repair | 670 compounds, 33% hits;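 note: ELG1-luc HEK293T cells co-treated with 10 µM MMS; viability read 16 h after compound addition; % is set by controls: 0 for no effect and ±100 for the full control effect; nearly all actives have a fitted effect of over 60% in size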
Cell viab unstim: affects unstimulated cell viability, ELG1 hit counter-screen. shares compounds with ELG1 repair inh. cell viability counter-screen, unstimulated, luminescence. Potency, µM (doses to about 45.9 µM), without a hit: at the top dose activity change, negative = loss of viability, actives largely listed as cytotoxic. 900 compounds, 8% hits;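 note: compound exposure lasted 16 hours before reading; % is set by controls: 0 for no effect and ±100 for the full control effect; nearly all actives have a fitted effect of over 55% in size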
FLuc biochem: inhibits purified firefly luciferase, counter-screen for ELG1 hits. purified firefly luciferase, luminescence counter-screen. shares compounds with ELG1 repair inh. Potency, µM (series often up to 57.5 µM), without a hit: at the top dose activity, negative = inhibition, usual class: inhibitors. 350 compounds, 10% hits; note: % is set by controls: 0 for no effect and ±100 for the full control effect
Starred values were filed as active, the others as inactive; ? = inconclusive; . = no result shown; [ ] = remark or other dose. Calls come from the whole dose curve; as a rule, active = well fitted curve in the direction sought with a large enough effect; inconclusive = small, poorly fitted or top-dose-only effect, or another doubt; inactive = no such curve, though single readings can be large; an effect the other way counts as inactive or inconclusive. Potency is the fitted concentration of half-maximal effect.

SMILES	FLuc modulator	SMN2 splice enh	Rab9 prom act	NPC1 prom act	ELG1 repair inh	ELG1 genotox	Cell viab unstim	others
CC1=C(C)CC(C(=O)NNC(=O)c2csc(C)c2C)C(C(=O)O)C1 (stereo not given)	2%	4%	2%	-1%	2%	3%	.
COc1ccccc1C(=O)COC(=O)c1ccccc1OCC(=O)Nc1ccc(SC(F)F)cc1	-9%	-30%	1%	22%	4.6µM*	-2%	-20%	ELG1 Luc conf=7.1µM*;ELG1-Luc MMS=?;ELG1 5-FU=?;ELG1 MMS cell=1%
COc1cccc(-c2cncnc2NCCc2cnc[nH]2)c1	.	-7%	.	.	.	.	?	ELG1 Luc conf=1.4µM*;ELG1-Luc MMS=?;ELG1 5-FU=0%;ELG1 MMS cell=2%
Cc1nc(NC(=O)c2ccccc2)sc1-c1csc(Nc2cccc(Cl)c2)n1	?	-33%	2%	0%	?	-7%	.
O=C(O/N=C\c1ccc(N2CCCCC2)c([N+](=O)[O-])c1)c1ccc(Cl)cc1Cl	-1%	-9%	-8%	-4%	-7%	-2%	.
FC(F)Oc1ccc(-c2csc(=Nc3cccnc3)n2CC2CCCO2)cc1 (stereo not given)	4%	-72%	-5%	1%	?	-2%	.
CC(C)(C)NC(=O)COC(=O)c1c2c(nc3ccccc13)CCC2	-8%	.	3%	-8%	?	-19%	.
Cc1ccc(S(=O)(=O)N2CCCCC2c2cccnc2)c(C)c1C (stereo not given)	1%	.	9%	-2%	0.82µM*	-9%	?	ELG1 FLuc counter=1%;ELG1 Luc conf=0.014µM*;ELG1-Luc MMS=14µM*;ELG1 5-FU=-1%;ELG1 MMS cell=20µM*;FLuc biochem=3%
Cc1nc(-c2ccccc2)nc2[nH]c(-c3ccccc3)cc(=O)c12	0%	5%	14%	-1%	?	22%	.
COc1cccc(NC(=O)Cn2c(=O)n(CCC(=O)NCc3ccccc3OC)c(=O)c3ccccc32)c1	-9%	2%	.	.	.	.	.
Cc1nc(NC(=O)c2cccc(-c3cc4ccccc4oc3=O)c2)ccc1Br	-20%	?	?	?	?	9%	.
CCC1CCCCN1CCCNC(=O)c1ccc2nc(N3CCC(C)CC3)sc2c1 (stereo not given)	?	.	-38%	-13%	?	0.16µM*	-12%	ELG1 FLuc counter=102%;FLuc biochem=?
O=C(Nc1cccc(F)c1)N1CCCC2(CCN(C(=O)c3ccncc3)CC2)C1	.	-9%	.	.	.	.	.
O=C(N/N=C/c1ccccc1O)c1cccc2ccccc12	?	.	-39%	-34%	-16%	24%	.
CCOC(=O)c1ccccc1NC(=O)COC(=O)c1c(CC)noc1C	1%	.	0%	-6%	-9%	3%	.
O=S(=O)(c1ccccc1)N1CCC2(CC1)CN(c1ncccn1)C2	.	-6%	.	.	.	.	.
Cc1c(NC(=O)COC(=O)c2ccc(Cl)nc2)c(=O)n(-c2ccccc2)n1C	.	.	.	.	0%	4%	.
CN(C)c1ccc(-c2noc(C3CCN(C(=O)Nc4ccc(Cl)cc4)CC3)n2)cc1	-12%	.	-7%	-17%	?	3%	.
O=C(OCC(=O)N1CCCCC1)c1cccs1	.	.	.	.	?	?	-7%
Cc1ccc(C(=O)COC(=O)c2cnccn2)cc1[N+](=O)[O-]	6%	7%	-4%	2%	-2%	1%	.
CCN(CC(=O)Nc1ccccc1OC)CC(=O)Nc1ccccc1-c1ccccc1	-1%	.	-3%	-27%	?	-8%	.
Cc1nnc(NC(=O)c2ccc(S(=O)(=O)N3CCCCCC3)cc2)o1	-2%	-36%	3%	-5%	-11%	2%	.
COc1ccc(Br)cc1C(=O)Nc1cccc2ccc(C)nc12	-6%	-2%	.	.	.	.	.
CCC(C)[C@H]1CNCCN1CCc1cc(C(F)(F)F)cc(C(F)(F)F)c1 (stereo not given in full)	0%	.	10%	-6%	3.5µM*	-2%	?	ELG1 Luc conf=-9%;ELG1-Luc MMS=22µM*;ELG1 5-FU=?;ELG1 MMS cell=22µM*
CCCCCn1c(N)c(-c2nc3ccccc3s2)c2c([N+](=O)[O-])nn(C)c(=O)c21	-16%	.	-7%	-6%	0.73µM*	0%	-4%	ELG1 FLuc counter=?;ELG1 Luc conf=5µM*;ELG1-Luc MMS=28µM*;ELG1 5-FU=?;ELG1 MMS cell=?;FLuc biochem=-9%
C=CCn1c(SCC(=O)N2CC(=O)Nc3ccccc32)nc2scc(-c3ccccc3)c2c1=O	4%	2%	0%	-3%	1.6µM*	-3%	?	ELG1 Luc conf=22µM*;ELG1-Luc MMS=-7%;ELG1 5-FU=7%;ELG1 MMS cell=-7%
Cc1ccc(NC(=O)c2ccc3c(=O)n4c(nc3c2)CCC4)cc1S(=O)(=O)N(C)C	?	.	4%	1%	-20%	-6%	.
CCc1ccc2nc(SCC(=O)Nc3ccccc3N3CCOCC3)c(C#N)cc2c1	-2%	.	-29%	-35%	?	0%	?	ELG1 FLuc counter=4%;ELG1 Luc conf=?;ELG1-Luc MMS=7.1µM*;ELG1 5-FU=-15%;ELG1 MMS cell=11µM*;FLuc biochem=3%
O=C(Nc1ccc(-c2cn3ccccc3n2)cc1)c1ccc(Cl)cc1	-18%	?	27%	?	0%	2%	.
